# Screening results (PubChem BioAssay)
# SMN2 splice up: enhancers of SMN2 splice variant expression; HEK293 SMN2-luciferase splicing reporter, luminescence, 30-36 h; Potency, µM (series often up to 46.1 µM), for the others: at the top dose activity change, positive = activation, most hits filed as activators; AID 1458; 2.8% of 210,000 active; also: % of control where 0% means no effect; nearly all actives have a fitted effect of over 55% in size
#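 HEK293 cells carry an SMN2 […]–luciferase reporter in which exon 7 inclusion puts luciferase in frame. Cells were plated 10-12 h before compound addition, then incubated 30-36 h at 37C. ONE-Glo luminescence was read; sodium butyrate at 4.5 mM final served as control.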
# KinaseGlo FLuc: blocks Kinase-Glo luciferase, a counter-screen artifact. Q27757. Kinase-Glo luciferase, ATP luminescence, 8 min. Potency, µM (highest dose often 38.3 µM), without a hit: top-dose activity change, negative = inhibition, actives largely listed as inhibitors. 0.28% of 200,000 active. AID 1379; also: % is scaled to controls: 0 for no effect and ±100 for the full control effect; nearly all actives have a fitted effect of over 60% in size
#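 Luminescence was the read-out, taken after 8-minute incubation at ambient temperature. Luciferase turned over luciferin with 10 uM ATP in imidazole pH 7.2 buffer containing KCl, MgCl2, Tween 20 and BSA.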
# ELG1 genotox: inducers of genotoxicity in HEK293T ELG1-luciferase cells | HEK293T ELG1-luciferase reporter, luminescence, 16 h | 1.3% of 330,000 active | Potency, µM (highest dose often 46 µM), without a hit: at the top dose activity change, positive = activation, actives largely listed as activators; also: % of control where 0% means no effect; nearly all actives have a fitted effect of over 60% in size
#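 Cells (2,000/well) expressing the ELG1-luciferase fusion are dosed by pin tool and kept 16 hr at 37 °C, 5% CO2. Signal comes from ONE-Glo luciferase reagent after 30 min at room temperature.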
# NPC1 prom act: NPC1 promoter activation; Potency, µM (highest dose often 9.22 µM), inactives show at the top dose activation, actives largely listed as activators; Huh7 NPC1 promoter luciferase reporter, 24 h; 2.4% of 320,000 active; also: % of control where 0% means no effect; nearly all actives have a fitted effect of over 60% in size
#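 Stably transfected Huh7 (NPC1 promoter→luciferase), 1500 cells/well in Opti-MEM + 10% FBS, 2 h settle, then compound 24 h at 37 °C. Luminescence after 10 min with Amplite reagent.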
# FLuc modulator: firefly luciferase modulation, counter-screen for miR-21 project. P08659. purified FLuc, Km substrates, luminescence inhibition. Potency, µM (series often up to 57.5 µM), without a hit: at the highest dose activity change, negative = inhibition, usual class: inhibitors. 6.9% of 360,000 active. AID 588342;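 also: plate controls were vehicle for no effect and reference inhibitor for full effect; nearly all actives have a fitted effect of over 55% in size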
# Target sequence (P08659 whole entry, looked up): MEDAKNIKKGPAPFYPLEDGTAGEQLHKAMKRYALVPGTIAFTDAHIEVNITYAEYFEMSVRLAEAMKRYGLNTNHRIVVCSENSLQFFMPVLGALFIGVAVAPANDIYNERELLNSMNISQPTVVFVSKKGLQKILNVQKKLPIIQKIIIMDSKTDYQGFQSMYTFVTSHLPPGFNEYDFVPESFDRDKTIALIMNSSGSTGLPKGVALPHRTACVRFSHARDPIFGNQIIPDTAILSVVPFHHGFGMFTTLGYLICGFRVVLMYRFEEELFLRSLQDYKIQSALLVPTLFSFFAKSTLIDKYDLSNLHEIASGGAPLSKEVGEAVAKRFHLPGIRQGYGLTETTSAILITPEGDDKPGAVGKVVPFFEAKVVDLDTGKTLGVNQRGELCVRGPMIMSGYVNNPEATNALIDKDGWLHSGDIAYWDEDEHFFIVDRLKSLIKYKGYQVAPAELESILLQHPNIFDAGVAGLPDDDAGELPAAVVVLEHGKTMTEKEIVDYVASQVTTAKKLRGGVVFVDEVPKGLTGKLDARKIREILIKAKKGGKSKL
#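 Biochemical qHTS of compounds, final roughly 60 µM downward over six points, against 10 nM purified firefly luciferase using Km concentrations of substrates (10 uM D-luciferin, 10 uM ATP) in Tris acetate pH 7.5 buffer; luminescence output.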
# Rab9 promoter act: Rab9 promoter activation | Huh7 Rab9 promoter-luciferase reporter, luminescence, 24 h | Potency, µM (doses to about 9.22 µM), without a hit: top-dose activation, negative = inhibition, most hits filed as activators | 2.8% of 320,000 active | AID 485297; also: % of control where 0% means no effect; nearly all actives have a fitted effect of over 60% in size
#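 Huh7 reporter line, Rab9 promoter upstream of luciferase. Compound exposure 24 h at 37 °C in reduced-serum medium with 10% FBS. Read-out: luminescence.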
# * hit, by the source's call; ? = inconclusive; . = not tested or not shown; [ ] = remark or other dose. Sampled rows, rich in hits. Any-hit rate of the full collection: about 7.5%. Calls follow the shape of the dose curve; as a rule, active = well fitted curve in the direction sought with a large enough effect; inconclusive = small, poorly fitted or top-dose-only effect, or another doubt; inactive = no such curve, though single readings can be large; an effect the other way counts as inactive or inconclusive. Potency is read from the fitted curve at half-maximal effect.
SMILES,SMN2 splice up,KinaseGlo FLuc,ELG1 genotox,NPC1 prom act,FLuc modulator,Rab9 promoter act
CC1CCCN(c2nc3ccsc3c(=O)s2)C1 (stereo not given),22µM*,-2%,13µM*,?,15µM*,?
O=C(/C=C/c1cccc([N+](=O)[O-])c1)Nc1cc(C(=O)O)cc(C(=O)O)c1,-45%,6%,-9%,-9%,-18%,2%
Cn1nnnc1SCCCNCc1cccc(OCc2ccccc2)c1,.,.,.,.,-2%,.
c1ccc(CSCc2nc3ccccc3[nH]2)cc1,?,-8%,?,?,19µM*,2.5µM*
COc1ccc(-c2coc3cc(OC(C)=O)cc(OC(C)=O)c3c2=O)cc1,8.9µM*,-2%,.,.,.,.
Cc1ccc(CCC(=O)Nc2ccccc2C(=O)O)o1,.,.,?,?,17µM*,?
CCN(c1ccccc1)S(=O)(=O)c1nnc(NC(=O)c2ccccc2)s1,.,.,.,.,2.4µM*,.
Cc1ccc(NC(=O)c2ccc3c(=O)n4c(nc3c2)CCCCC4)cc1F,.,.,-4%,-1%,?,0%
Cc1ccccc1NC(=O)c1nnn(-c2ccc3c(c2)OCCO3)c1N,.,.,5%,1.3µM*,6µM*,0.89µM*
COc1ccc(/C(C)=N\NC(=O)c2ccc3c(c2)OCO3)cc1OC,-8%,-4%,3%,1%,?,2%
CCOc1cc(/C=C2\COc3ccccc3C2=O)ccc1OCC(=O)N(C)C,.,.,-24%,2%,-18%,-7%
COc1cc(/C=N/Nc2nc3ccccc3[nH]c2=O)ccc1O,?,-9%,-3%,9%,15µM*,2%
O=C(/C=C/c1ccccc1Cl)N1CCCN(C(=O)/C=C/c2ccccc2Cl)CC1,5%,-4%,1%,-1%,19µM*,12%
Cc1ccc(NC(=O)CCS(=O)(=O)c2cccc3nsnc23)c(C)c1,-3%,.,.,.,-5%,.
O=C(CSc1nc2ccccc2s1)CSc1nc2ccccc2s1,19%,-5%,2%,6%,-2%,-4%
O=C(N/N=C/c1ccncc1)c1cccc(NC(=O)c2ccc(Cl)cc2)c1,-18%,1%,2%,-2%,-7%,-3%
Cc1ccn(C(=O)c2ccc(NC(=O)CC(C)C)cc2)n1,0%,-3%,6%,-6%,?,-2%
O=C(N/N=C/c1ccccn1)c1ccc2nc[nH]c2c1,.,.,-12%,21%,?,3%
COc1ccc(C(=O)Nc2ccc3[nH]ncc3c2)cc1,.,.,8.2µM*,0.89µM*,1.9µM*,2.8µM*
Cc1cccc(CCNC(=O)c2nn(C)c3c2CSc2ccccc2-3)c1,.,.,.,.,-5%,.
O=C(CSC1=Nc2ccccc2C2=NC(CCC(=O)NC3CCCCC3)C(=O)N12)Nc1cccc(C(F)(F)F)c1 (stereo not given),12%,.,.,.,2%,.
COc1ccc(-c2cc(C(=O)Nc3ccc(C)c(C)c3)no2)cc1,.,.,4%,10%,-1%,23%
Cc1ccc2oc(-c3cc(NC(=O)c4ncn[nH]4)ccc3O)nc2c1,.,.,0%,-3%,2.7µM*,2%
N/C(=N\OC(=O)COc1ccc(Br)cc1Cl)c1ccccn1,7.1µM*,-11%,2.6µM*,2.8µM*,1.5µM*,2.8µM*
COc1ccc(-c2csc(-c3ccc(C(=O)O)cc3)n2)cc1,2µM*,0%,6%,0.32µM*,0.95µM*,0.13µM*
SMILES,SMN2 splice up,KinaseGlo FLuc,ELG1 genotox,NPC1 prom act,FLuc modulator,Rab9 promoter act
CC(=O)c1cccc(Nc2ncnc3c2cnn3C)c1,.,.,.,.,-10%,.
CCOC(=O)Cn1cnc2c(cnn2-c2ccc(Cl)cc2)c1=O,.,.,3%,21%,?,?
Cc1ccc2nc3sc(C(=O)NCc4ccco4)c(N)c3cc2c1,4.5µM*,-3%,9.2µM*,?,0.85µM*,2µM*
CCOc1ccc(-n2nc(CO)c(C(=O)NCc3cccc(OC)c3)n2)cc1,-14%,.,.,.,15µM*,.
Nc1cc(S(=O)(=O)O)cc2ccc(S(=O)(=O)O)cc12,1%[9.22 µM],-1%[7.66 µM],.,.,.,.
CN(CC(=O)Nc1cccc(F)c1)C(=O)CCNC(=O)c1ccc(Br)cc1,.,.,14%,8%,?,25%
Cn1c(-c2ccccc2)c(/C=N/NC(=O)c2cccnc2)c2ccccc21,?,0%,-14%,21%,5.4µM*,1%
CCOC(=O)N1CCN(CC(=O)Nc2nnc(C(F)(F)F)s2)CC1,.,.,1%,-2%,-4%,3%
COc1cc(NC(=O)c2ccccc2F)c(OC)cc1NC(=O)CN1CCCCC1,.,.,-36%,-3%,?,2%
Cc1ccc(OCC(=O)OCCN2C(=O)c3ccccc3C2=O)cc1C,27%,3%,-4%,-4%,-2%,1%
COc1ccc(-c2coc3cc(O)ccc3c2=O)cc1OC,28%,7%,?,?,19µM*,?
O=C(O)c1cc(Sc2ccc(Br)cc2)nc2ccccc12,-5%,1%,-1%,-3%,?,-7%
O=S(=O)(c1ccc(Cl)s1)N1CCCc2cccc(O)c21,9%,2%,17%,?,11µM*,4µM*
Cc1ccc(-c2cc(N)n3nc(-c4ccc(C)cc4)cc3n2)cc1,-26%,-3%,-3%,0%,1%,-1%
Cc1cc(-c2cccc([N+](=O)[O-])c2)nc2ccc3ccccc3c12,-14%,2%,9%,?,2.7µM*,?
Oc1cc(Br)ccc1C=Nc1ccc(N2CCCCC2)cc1,.,.,-6%,1%,1.2µM*,26%
Cc1[nH]c2ccc(C(=O)Nc3ccncc3)cc2c1C,.,.,-2%,-1%,17µM*,5%
O=C(Cc1ccccc1)N/N=C/c1ccc2c(c1)OCO2,16µM*,-1%,?,2.5µM*,15µM*,4µM*
Cc1csc(NC(=O)/C=C/c2ccc(C)o2)n1,20µM*,0%,18%,15%,11µM*,27%
CCCOc1ccc(CNC(=O)C2CCCN(c3nc4c(C)cc(C)cc4s3)C2)cc1 (stereo not given),3%,.,.,.,0%,.
CC(=O)N1CCc2cc(Br)cc(S(=O)(=O)CCC(=O)N3CCN(c4ccccc4Cl)CC3)c21,0%,.,.,.,-8%,.
Cc1ccc(-n2[nH]c(C)c(C=Nc3ccc(S(=O)(=O)Nc4nccs4)cc3)c2=O)cc1C,28%,-26%,9%,-1%,19µM*,0%
Cc1ccccc1NC(=O)c1ccc2[nH]c(C)c(C)c2c1,.,.,.,.,21µM*,.
Cc1cc(C)cc(NC(=O)Nc2ccc(NC(=O)c3ccccc3O)cc2)c1,.,.,6%,4%,-4%,-4%
CC(C)(C)c1ccc(-c2noc(-c3ccc4c(c3)CCO4)n2)cc1,.,.,?,?,8.5µM*,26%
